Sampled rows, rich in hits. Any-hit rate of the full collection: about 5.2%.
Tau fibril ThT = tau fibrillization inhibition (ThT binding); P10636; recombinant tau K18 P301L, heparin-induced fibrillization, ThT fluorescence; Potency, µM (highest dose often 57.4 µM), for the others: at the top dose activity, negative = inhibition, hits mostly inhibitors; 270,000 compounds, 2.1% hits; note: potency is the fitted concentration of half-maximal effect; nearly all actives have a fitted effect of over 55% in size
Target sequence (P10636 561-689 P618L limits assumed): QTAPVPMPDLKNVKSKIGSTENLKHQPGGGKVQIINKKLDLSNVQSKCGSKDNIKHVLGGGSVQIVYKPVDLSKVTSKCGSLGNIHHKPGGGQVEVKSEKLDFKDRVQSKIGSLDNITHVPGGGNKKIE
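Recombinant human tau K18 fragment […] carrying P301L, 15 uM unlabeled plus 0.24 uM Alexa 594-labeled, was fibrillized with 20 uM heparin in 100 mM sodium acetate pH 7 for 6 hr at 37 C; 30 uM ThT fluorescence read after 1 hr.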
Sfp inh = Sfp phosphopantetheinyl transferase inhibition. Q9F4F7. Biochemical Sfp PPTase activity, qHTS. Potency, µM, for inactives: largest response in the series, negative = inhibition, usual class: inhibitors. 310,000 compounds, 3.5% hits. AID 1490;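 note: the enzyme is Sfp with the accession as filed and its product quenches rhodamine fluorescence; potency is the fitted concentration of half-maximal effect; 0% = enzyme reaction without inhibitor and -100% = no enzyme wells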
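Fluorescence-quenching assay: 15 nM Sfp-PPTase preincubated 15 min at room temperature with compound, then 5 uM rhodamine-CoA and 12.5 uM BHQ-2-labelled YbbR peptide added. Fluorescence (ex 525/em 598 nm) read at start and after 30 min; difference gives rate.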
Tau fibril FP = tau fibrillization inhibition (FP); 280,000 compounds, 0.39% hits; K18 P301L tau heparin fibrillization, Alexa594 FP, 6 h; P10636; Potency, µM (series often up to 57.7 µM), for the others: at the top dose activity, negative = inhibition, hits mostly inhibitors; note: potency is the fitted concentration of half-maximal effect; nearly all actives have a fitted effect of over 55% in size
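Quantitative HTS format: compounds meet 15 uM recombinant K18 P301L tau and Alexa 594-tau tracer in 100 mM sodium acetate pH 7; 20 uM heparin triggers fibrillization at 37 C over 6 hr; FP gives the signal.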
FBPA coupling cs = counter-screen for Giardia aldolase inhibitors: coupling enzyme system; coupling enzyme system counterscreen, AmpLite Red fluorescence; AID 2472; activity change, negative = inhibition, % at 58.2 µM, hits read low; 290,000 compounds, 0.67% hits; in the data active = activity change below about -30%
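Counterscreen of the coupled detection system alone, without aldolase: glyceraldehyde-3-phosphate coupling enzymes plus AmpLite Red readout. Compounds at 57.5 uM final, 10 min RT preincubation, 20 min RT reaction, fluorescence 525/598 nm.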
Tau fluor cs = counter-screen for tau fibril formation inhibitors; tau K18 P301L (four-repeat tau fragment) Alexa594 fluorescence, heparin fibrillization; Potency, µM (titrated, usually from 57.7 µM), inactives show at the highest dose activity change, negative = decrease; 280,000 compounds, 0.93% hits; AID 1463; note: potency is the fitted concentration of half-maximal effect; nearly all actives have a fitted effect of over 55% in size
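Human K18 P301L tau (15 uM unlabeled plus 0.24 uM Alexa 594-labeled, final) in 100 mM sodium acetate pH 7 was mixed with compound and 20 uM heparin and incubated 6 hr at 37 C.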
* = called active by the depositor; ? = inconclusive; / = no result shown; [ ] = dose if it differs, or a comment. Unless noted, calls come from the whole dose curve; as a rule, active = well fitted curve in the direction sought with a large enough effect; inconclusive = small, poorly fitted or top-dose-only effect, or another doubt; inactive = no such curve, though single readings can be large; an effect the other way counts as inactive or inconclusive. Unless noted, % is set by controls: 0 for no effect and ±100 for the full control effect.

SMILES	Tau fibril ThT	Sfp inh	Tau fibril FP	FBPA coupling cs	Tau fluor cs
C[C@]12O[C@H]1[C@@H](O)C(Br)=C(CO)[C@H]2O	-3%	-2%	-10%	0	-12%
CCCc1cc(=O)[nH]c(SCC(=O)CSc2nc(CCC)cc(=O)[nH]2)n1	16µM*	56µM*	?	1	-26%
COC(=O)c1ccc(NC(=O)CN(Cc2ccccc2)S(=O)(=O)c2ccc(Cl)cc2)cc1	0%	/	?	/	?
COC(=O)c1cc2oc(C)cc2n1CC(=O)Nc1ccc(C)cc1C	-11%	/	8%	/	-3%
O=C(Cc1cccc(C(F)(F)F)c1)Nc1ccccc1	-4%	0%	?	-1	-13%
Cc1noc(NS(=O)(=O)c2ccc(NC(=O)COc3ccccc3Br)cc2)c1C	-8%	/	9%	/	0%
CC1=NN(c2ccccc2)C(=O)/C1=C\c1ccc(Br)s1	13µM*	-5%	-1%	-8	?
CCOC(=O)C1=C(C)N=c2s/c(=C\c3ccc(O)c([N+](=O)[O-])c3)c(=O)n2C1c1ccccc1OC (stereo not drawn)	/	-12%	/	5	/
COc1cc(/C=C\c2ccc(OC)cc2OC)cc(OC)c1	?	50µM*	2%	0	?
CCOC(=O)c1cnc(-n2nc(C)cc2C)nc1NC1CCCC1	?	32µM*	3%	2	-6%
Cc1ccc(NC(=O)Cn2c(=O)c(CNc3ccccc3)cc3cc4c(cc32)OCCO4)cc1	-13%	/	?	/	?
CCN(CC)CCOCCOC(=O)C(CC)(CC)c1ccccc1 (tested in a mixture with another compound)	/	-2%	/	/	/
CCOc1ccc2c(c1)nc(SCC(=O)c1ccc(Br)s1)n2C	?	32µM*	-2%	-1	-12%
Cc1cc2c(NC(=O)Nc3ccc(F)cc3)cccc2nn1	?	35µM*	?	-31*	-27%
O=C1NN(c2cccc(Br)c2)C(=O)/C1=C/c1ccc(-c2cc([N+](=O)[O-])ccc2O)o1	2.8µM*	16%	?	7	4.5µM*[quencher]
CCc1ccc2[nH]c(=O)c(C(c3nnnn3CCOC)N3CCN(c4ccccc4)CC3)cc2c1 (stereo not drawn)	?	32µM*	-4%	-9	-15%
C=C1CCC[C@]2(C)C[C@H]3OC(=O)C(CNCCN(C)C)[C@H]3CC12 (stereo partly drawn)	/	-5%	/	1	/
Cc1ccc(C(=O)O)cc1NC(=S)NC(=O)c1ccc(-c2ccc(Cl)cc2)o1	/	50µM*	1%	0	-19%
N#Cc1c(-c2ccccc2)cc(-c2ccccc2)nc1SCC(O)CS(=O)(=O)Cc1ccc(Cl)cc1 (stereo not drawn)	14µM*	/	14µM*	/	?
CCC(=O)N1CCN(c2ccc(NC(=O)c3ccc(N4CCOCC4)c([N+](=O)[O-])c3)cc2)CC1	/	14%	/	/	/
CN(C)c1ccc(N=Nc2ccc(S(N)(=O)=O)cc2)cc1	/	-7%	/	2	/
COc1cccc(CN2C(=O)c3ccccc3Sc3ccc(C(=O)OCc4ccco4)cc32)c1	3%	/	-10%	/	-8%
O=C(c1cn(CCOc2ccc(Cl)cc2)c2ccccc12)C1CCCCC1	-1%	/	-10%	/	-17%
C/C(N[C@@H]1CSCC1O)=C1/C(=O)CC2[C@@H]1C2(C)C (stereo partly drawn)	?	0%	-16%	3	-13%
Cc1cccc(NC(=O)c2c(NC(=O)c3ccccc3)sc3c2CCCC3)c1	10µM*	/	?	/	?
SMILES	Tau fibril ThT	Sfp inh	Tau fibril FP	FBPA coupling cs	Tau fluor cs
CC(=O)Nc1ccc(N2C(C(C)=O)=NN(c3ccccc3)C2c2cccs2)cc1 (stereo not drawn)	?	0%	0%	-1	25µM*[quencher]
CCCCC1=CC2=C(c3ccco3)C(=O)C(C)(OC(=O)c3ccc(OC)cc3)C(=O)C2=CN1CCCCO (stereo not drawn)	?	?	-4%[11.6 µM]	-6	-13%[11.6 µM]
CC1CC1C(=O)Nc1nc(-c2cccs2)c(-c2cccs2)s1 (stereo not drawn)	?	50µM*	5%	-3	?
NC(=O)C1(N2CCCCC2)CCN(CCCC(=O)c2ccc(F)cc2)CC1	/	14%	/	0	/
Cc1ccc(NC(=O)C(OC(=O)c2ccc(O)cc2)c2ccccc2)cc1Cl (stereo not drawn)	12%	27%	28µM*	3	?
CCCCc1ccc(NC(=O)CSc2nnc3[nH]c(=O)cc(C)n23)cc1	-12%	/	10%	/	-4%
Cc1ccc(OC(=S)Nc2ccc(O)cc2)cc1	16µM*	-13%	?	-14	-26%

Screening data (PubChem BioAssay)
